CSC inhib – blocks cancer stem cells; inhibition, % at 7.5 µM; cancer stem cell-like cells viability, luminescence; 1.1% of 300,000 active; in the data active means inhibition above about 75%; inconclusive means no clear call, values can overlap the other calls; tested in HMLE shEcad cells
Beta apoptosis – beta cell apoptosis inhibition; INS-1E cytokine-induced death, ATP luminescence, 48 h; percent of positive-control rescue, neutral wells zero; protection from apoptosis, % (concentration not given with the values); 0.8% of 300,000 active; AID 435005;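 active means Every replicate reaches about 75%, or at least half do and their mean reaches it too, limit read from the data; inconclusive means At least half of replicates reach the limit but their mean does not; inactive means Under half of replicates reach the limit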;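 further: 0% = cytokine-treated negative control wells and 100% = positive control rescue; higher means more ATP so stronger rescue from cytokine killing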
NR3A LBD binder – NR3A (human) ligand-binding domain modulation. NR3A LBD differential scanning fluorimetry, Tm shift; 0% = protein alone, 100% = glycine-bound protein. Tm shift relative to glycine control, % at 25 µM. 2.5% of 340,000 active;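 active means melting temperature shift of at least 10% of the positive control shift, at one fixed dose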
MPTP inh – permeability transition pore inhibition | isolated mouse mitochondria, Ca2+ swelling absorbance, 30 min | inhibition, % at 10 µM | 1.4% of 360,000 active | AID 602449;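 active means inhibition of 50% or more, scaled per plate between neutral and stimulator controls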;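 further: 0% = DMSO wells given calcium and 100% = 1 mM EGTA wells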
Mdm2 MdmX PPI – inhibitors of human Mdm2/MdmX interaction; O15151+Q00987; SaOS-2 split-luciferase Mdm2/MdmX complementation, luminescence; inhibition, % at 8 µM; 3% of 330,000 active; AID 485346;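 active means inhibition of at least 50% at 8 µM in the primary screen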
Target sequence (O15151 whole entry, looked up): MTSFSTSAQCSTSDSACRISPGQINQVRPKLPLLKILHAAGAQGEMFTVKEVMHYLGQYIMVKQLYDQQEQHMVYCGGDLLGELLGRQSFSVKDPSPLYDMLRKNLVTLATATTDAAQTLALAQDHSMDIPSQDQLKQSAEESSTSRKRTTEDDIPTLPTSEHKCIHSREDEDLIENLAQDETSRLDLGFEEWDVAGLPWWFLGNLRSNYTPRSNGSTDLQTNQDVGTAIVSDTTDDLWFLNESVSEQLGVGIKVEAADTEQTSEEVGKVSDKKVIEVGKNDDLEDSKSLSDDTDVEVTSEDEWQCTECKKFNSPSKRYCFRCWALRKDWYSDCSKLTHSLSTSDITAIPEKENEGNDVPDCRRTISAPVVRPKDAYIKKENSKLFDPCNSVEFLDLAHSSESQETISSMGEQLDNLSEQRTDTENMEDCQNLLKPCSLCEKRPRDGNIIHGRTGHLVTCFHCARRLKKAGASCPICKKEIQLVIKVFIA
Target sequence (Q00987 whole entry, looked up): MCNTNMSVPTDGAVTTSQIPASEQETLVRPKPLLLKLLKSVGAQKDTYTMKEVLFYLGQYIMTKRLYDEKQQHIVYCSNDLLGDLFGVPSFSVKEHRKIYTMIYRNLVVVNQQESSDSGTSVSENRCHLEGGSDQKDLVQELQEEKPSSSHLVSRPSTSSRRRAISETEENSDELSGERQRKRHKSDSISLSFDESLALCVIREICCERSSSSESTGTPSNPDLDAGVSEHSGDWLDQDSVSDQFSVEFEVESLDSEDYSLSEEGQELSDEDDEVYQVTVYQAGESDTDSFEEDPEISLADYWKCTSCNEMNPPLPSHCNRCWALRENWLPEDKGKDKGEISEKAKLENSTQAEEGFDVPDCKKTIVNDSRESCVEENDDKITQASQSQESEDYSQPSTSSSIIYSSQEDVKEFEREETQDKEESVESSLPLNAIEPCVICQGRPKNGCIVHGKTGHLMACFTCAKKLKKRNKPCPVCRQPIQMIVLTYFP
SKKanGAS inh – inhibitors of SKKanGAS S. pyogenes growth in kanamycin (SK-promoter or general growth effect). BacTiter-Glo, 6 h. inhibition, % at 7.5 µM. 1.3% of 300,000 active. AID 1662;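 active means mean replicate score, as percent of positive control median, at least 50; inconclusive means mean below 50 but one replicate at or above 50; inactive means mean and every replicate below 50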;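 further: strain carries kanamycin resistance gene driven by streptokinase promoter and grows in 40 µg/ml kanamycin; loss of luminescence reflects streptokinase promoter inhibition or plain growth inhibition; 0% = median of DMSO wells and 100% = positive control at its reference dose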
Starred values were filed as active, the others as inactive. In the library only some 6.9% were active in any assay of this set; here they are far more common.

For O=C(Nc1nnc([C@@H]2O[C@H](CO)[C@@H](O)[C@H]2O)s1)Nc1ccccc1C(F)(F)F the results were MPTP inh 0.9.
For Cc1ccc(NC(=O)c2ncn(CCCNCCCc3ccccc3)n2)cc1C the results were NR3A LBD binder -0.2 and MPTP inh 2.1.
Screening Cc1ccc(-c2nnn(CC(=O)N(Cc3ccccc3)C(C(=O)NC(C)(C)C)c3ccncc3)n2)o1 (stereo not drawn) returned Beta apoptosis 1.8, NR3A LBD binder 14.2*, MPTP inh 0.5, Mdm2 MdmX PPI -4.8 and SKKanGAS inh 5.7.
Screening Cc1nn(C)c(C)c1NS(=O)(=O)c1cccc(Br)c1 returned CSC inhib -7.7, Beta apoptosis -3.5, NR3A LBD binder 2.0, MPTP inh 0.3, Mdm2 MdmX PPI 19.4 and SKKanGAS inh -10.0.
Screening O=c1[nH]c(CN2CCN(S(=O)(=O)/C=C/c3ccccc3)CC2)nc2cc(Cl)ccc12 returned CSC inhib 58.9, Beta apoptosis -3.2, NR3A LBD binder -1.1, MPTP inh 1.2, Mdm2 MdmX PPI 19.9 and SKKanGAS inh 16.5.
`CCOc1ccc(NC(=O)c2ccc(NC(=O)c3ccc(NC(N)=O)cc3)cc2)cc1` gave CSC inhib -1.0, Beta apoptosis -4.3, NR3A LBD binder 26.8*, MPTP inh -0.5 and Mdm2 MdmX PPI 30.4.
For COc1ccccc1OCC(=O)N1CCN(C(=O)c2ccco2)CC1 the results were CSC inhib 2.2, Beta apoptosis -2.6, NR3A LBD binder 10.2*, MPTP inh 0.5, Mdm2 MdmX PPI 14.7 and SKKanGAS inh -6.8.
`COC(=O)[C@H](CC(C)C)NC(=O)Cn1cnc(C(=O)Nc2ccc(C)c(C)c2)n1` gave NR3A LBD binder 1.7, MPTP inh -0.3 and Mdm2 MdmX PPI 39.8.
For O=c1[nH]c2cc3c(cc2cc1CN(CCc1ccccc1)C(=S)NCCCN1CCOCC1)OCCO3 the results were NR3A LBD binder -1.2 and MPTP inh -1.7.
Screening O=C(COc1ccccc1F)Nc1cc(S(=O)(=O)Nc2cccc(Cl)c2)ccc1O returned Beta apoptosis -3.9, NR3A LBD binder 27.3*, MPTP inh -1.0 and Mdm2 MdmX PPI -7.7.
COc1ccccc1Nc1c2c(nc3ccc(N)cc13)CCCC2 was read as CSC inhib 14.7, Beta apoptosis 20.1, NR3A LBD binder -2.3, MPTP inh 3.4, Mdm2 MdmX PPI 27.4 and SKKanGAS inh 4.0.
`CC(=O)c1cccc(CN2CCC(n3nccc3NC(=O)CCc3ccccc3)CC2)c1` gave CSC inhib -5.3, NR3A LBD binder 14.5*, MPTP inh 0.3, Mdm2 MdmX PPI 2.6 and SKKanGAS inh 4.3.
`CCc1ccc2[nH]c(=O)c(C3C(C#N)=C(N)Oc4c3ccc3cccnc43)cc2c1` (stereo not drawn) gave CSC inhib 97.0*, Beta apoptosis 94.3*, NR3A LBD binder -6.1, MPTP inh 6.0, Mdm2 MdmX PPI 34.5 and SKKanGAS inh 57.7*.
COc1cccc(Nc2nc(-c3cccs3)nc3ccccc23)c1 was read as CSC inhib 89.2*, Beta apoptosis 6.4, NR3A LBD binder 20.6*, MPTP inh 14.4, Mdm2 MdmX PPI 23.5 and SKKanGAS inh 2.8.
Screening O=C(O)CCC(=O)NNC(=O)c1cccs1 returned CSC inhib -1.6, Beta apoptosis -7.2, NR3A LBD binder 0.0, MPTP inh -0.8, Mdm2 MdmX PPI 10.8 and SKKanGAS inh -1.7.
For O=C(Nc1cccc(C(F)(F)F)c1)c1ccccc1NC(=O)C1CCCCC1 the results were CSC inhib 11.4, Beta apoptosis 0.2, NR3A LBD binder 10.5*, MPTP inh 38.9, Mdm2 MdmX PPI 9.4 and SKKanGAS inh 5.8.
`O=S(=O)(c1ccc2nc(-c3ccccc3)[nH]c2c1)N1CCN(c2cccc(Cl)c2)CC1` gave CSC inhib 19.2, Beta apoptosis 6.5, NR3A LBD binder 16.7*, MPTP inh 42.1, Mdm2 MdmX PPI 35.5 and SKKanGAS inh 4.3.
`Cc1oc2cc(Br)c(O)c(Br)c2c1-c1ccccc1` gave CSC inhib 2.7, Beta apoptosis 0.9, NR3A LBD binder -16.6, MPTP inh 1.9 and SKKanGAS inh 82.9*.
Screening Cc1ccc(-c2[nH]nc(N)c2N=Nc2cccc(Cl)c2C)cc1 returned NR3A LBD binder 28.0* and MPTP inh 18.4.
COCc1nnc(NC(=O)c2ccc(NC(C)=O)cc2)s1 was read as CSC inhib -9.1, Beta apoptosis -0.3, NR3A LBD binder 23.7*, MPTP inh -0.7, Mdm2 MdmX PPI 6.5 and SKKanGAS inh -2.2.
Screening COc1ccc(NC(=O)CN2C(=O)CSC(C)C2=O)cc1 (stereo not drawn) returned CSC inhib -8.7, Beta apoptosis -0.6, NR3A LBD binder 0.7, MPTP inh -2.3, Mdm2 MdmX PPI 9.9 and SKKanGAS inh 2.3.
For CC(C)CNC(=O)C1(C)CCCN1Cc1ccccc1OC(F)F (stereo not drawn) the results were MPTP inh 2.3.
Screening CCOc1ccc(N/C=C/C(=O)c2ccccc2)c([N+](=O)[O-])c1 returned CSC inhib 56.1, Beta apoptosis 30.6, NR3A LBD binder 18.4*, MPTP inh 2.5, Mdm2 MdmX PPI 3.4 and SKKanGAS inh 5.4.
Screening Cc1c(C)n(Cc2ccc(F)cc2)c2ccc(C(=O)NCCN3CCOCC3)cc12 returned CSC inhib 40.8, Beta apoptosis -5.8, NR3A LBD binder -0.1, MPTP inh -1.7, Mdm2 MdmX PPI 27.4 and SKKanGAS inh 0.0.
`CCC(Oc1ccccc1)C(=O)OCC(=O)Nc1sccc1C(N)=O` (stereo not drawn) gave NR3A LBD binder -1.7, MPTP inh 0.2 and Mdm2 MdmX PPI -1.0.
`C=C1c2ccccc2O[C@H](C(=O)OCC)[C@@H]1C1CCCCC1` gave NR3A LBD binder 2.0, MPTP inh -2.9 and Mdm2 MdmX PPI 6.7.
For CC(C)Sc1nc2ncnc(N)c2[nH]1 the results were CSC inhib -10.8, Beta apoptosis -6.5, NR3A LBD binder -1.4, MPTP inh -1.1, Mdm2 MdmX PPI 15.2 and SKKanGAS inh 5.7.
